# Experimental data from PubChem BioAssay (NCATS).
# Values joined by “and” are separate entries in the source; they are usually repeats but may differ in a detail not shown here. Equal values may be shown once. Records with an inconclusive call do not appear. Active and inactive are the calls of the source. Unless noted, calls come from the whole dose curve.
# Key:
# [1] = biological target: Glucocorticoid receptor (Homo sapiens) (UniProt P04150); assay: qHTS assay for small molecule agonists of glucocorticoid receptor signaling (AID 588532; active = well fitted curve in the direction sought with a large enough effect in the signal ratio, with a control signal flat; the % refers to the signal ratio;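 note: 100% = dexamethasone at 0.1 µM and 0% = DMSO only wells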); conditions: HeLa MMTV-bla, beta-lactamase ratio, agonist, 18 h; stronger effect = higher value; percent of dexamethasone control, DMSO zero
# Chain of Glucocorticoid receptor (Homo sapiens) (P04150 whole entry, looked up): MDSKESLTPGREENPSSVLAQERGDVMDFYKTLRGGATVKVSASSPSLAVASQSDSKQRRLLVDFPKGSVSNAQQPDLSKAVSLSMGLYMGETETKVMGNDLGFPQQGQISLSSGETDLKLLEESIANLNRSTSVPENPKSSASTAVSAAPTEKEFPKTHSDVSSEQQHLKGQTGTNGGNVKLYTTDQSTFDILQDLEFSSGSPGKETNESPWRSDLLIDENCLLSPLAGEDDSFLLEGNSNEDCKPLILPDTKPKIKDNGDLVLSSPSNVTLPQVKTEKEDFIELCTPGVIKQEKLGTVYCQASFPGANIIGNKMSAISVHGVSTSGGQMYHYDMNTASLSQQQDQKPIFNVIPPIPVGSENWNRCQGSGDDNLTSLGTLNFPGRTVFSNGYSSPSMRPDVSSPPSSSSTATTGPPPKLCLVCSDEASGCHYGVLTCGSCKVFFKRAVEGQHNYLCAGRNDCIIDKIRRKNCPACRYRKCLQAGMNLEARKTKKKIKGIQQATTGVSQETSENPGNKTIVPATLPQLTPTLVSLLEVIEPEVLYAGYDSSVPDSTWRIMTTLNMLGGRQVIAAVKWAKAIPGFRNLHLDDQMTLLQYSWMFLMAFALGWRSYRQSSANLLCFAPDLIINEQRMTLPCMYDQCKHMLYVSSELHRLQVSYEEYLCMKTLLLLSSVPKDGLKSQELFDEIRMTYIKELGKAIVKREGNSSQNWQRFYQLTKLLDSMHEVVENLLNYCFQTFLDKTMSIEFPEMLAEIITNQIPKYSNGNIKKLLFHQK
# Outline: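 Stimulation of a glucocorticoid response element-driven beta-lactamase gene was measured in HeLa cells. Responses were scaled between DMSO basal and 0.1 uM dexamethasone, then fitted for half-maximal stimulation.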
# [2] = biological target: Glucocorticoid receptor (Homo sapiens) (UniProt P04150); assay: qHTS assay for small molecule antagonists of glucocorticoid receptor signaling (AID 588533; active = well fitted inhibition curve with a large enough effect in the signal ratio, with a control signal flat, not every such curve was filed as active; the % refers to the signal ratio;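 note: cells stimulated with 2 nM dexamethasone as agonist; % is set by controls: 0 for no effect and ±100 for the full control effect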); conditions: HeLa MMTV-bla, GRE beta-lactamase ratio, antagonist mode, 18 h; series mostly up to 76.8 µM
# Outline: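 Antagonist-mode qHTS: compound titrations added to GRE-bla HeLa cells, then dexamethasone 2 nM final; 18 h, 37 C. CCF4 FRET fluorescence normalized to dexamethasone and DMSO; IC50 from Hill fit.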
# [3] = qHTS assay for small molecule antagonists of peroxisome proliferator-activated receptor delta signaling (AID 588535; active = well fitted inhibition curve with a large enough effect in the signal ratio, with a control signal flat, not every such curve was filed as active; the % refers to the signal ratio;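 for max response: cells co-treated with a PPAR-delta agonist as stimulator during compound exposure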); conditions: HEK293T PPARd-UAS-bla, beta-lactamase FRET ratio, 18 h; 460 nm channel
# Outline: (§1)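 GeneBLAzer PPAR-delta-UAS-bla HEK293T cells in medium with 2% charcoal/dextran FBS were preincubated 5 hrs at 37 C, then given compounds, incubated 18 hrs at 37 C, and read by CCF4 beta-lactamase fluorescence; IC50 from Hill fits.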
# [4] = biological target: Peroxisome proliferator-activated receptor delta (Homo sapiens) (UniProt Q03181); assay: as above; conditions: HEK293T PPARd-UAS-bla, beta-lactamase FRET ratio, 18 h; series mostly up to 76.7 µM
# Chain of Peroxisome proliferator-activated receptor delta (Homo sapiens) (Q03181 whole entry, looked up): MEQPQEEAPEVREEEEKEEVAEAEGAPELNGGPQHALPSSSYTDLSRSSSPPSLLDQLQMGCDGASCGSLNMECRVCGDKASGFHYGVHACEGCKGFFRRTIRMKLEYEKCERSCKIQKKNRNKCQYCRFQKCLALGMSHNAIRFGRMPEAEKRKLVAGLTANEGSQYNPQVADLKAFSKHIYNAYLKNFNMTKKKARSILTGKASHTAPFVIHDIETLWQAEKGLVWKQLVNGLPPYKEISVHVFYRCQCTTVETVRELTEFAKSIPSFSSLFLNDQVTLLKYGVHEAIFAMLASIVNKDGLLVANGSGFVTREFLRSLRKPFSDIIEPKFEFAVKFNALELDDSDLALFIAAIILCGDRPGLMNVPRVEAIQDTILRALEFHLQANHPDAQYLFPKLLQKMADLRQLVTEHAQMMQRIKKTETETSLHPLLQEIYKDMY
# Outline: as §1
# [5] = biological target: Peroxisome proliferator-activated receptor gamma (Homo sapiens) (UniProt P37231); assay: qHTS assay for small molecule agonists of peroxisome proliferator-activated receptor gamma signaling (AID 588536; active = well fitted curve in the direction sought with a large enough effect in the signal ratio, with a control signal flat, not every such curve was filed as active; the % refers to the signal ratio;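 note: 0% = DMSO basal wells and 100% = rosiglitazone at 2 µM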); conditions: HEK293 PPARg-UAS-bla, beta-lactamase ratio, 16 h, percent of rosiglitazone response, DMSO as zero; series mostly up to 76.7 µM
# Chain of Peroxisome proliferator-activated receptor gamma (Homo sapiens) (P37231 whole entry, looked up): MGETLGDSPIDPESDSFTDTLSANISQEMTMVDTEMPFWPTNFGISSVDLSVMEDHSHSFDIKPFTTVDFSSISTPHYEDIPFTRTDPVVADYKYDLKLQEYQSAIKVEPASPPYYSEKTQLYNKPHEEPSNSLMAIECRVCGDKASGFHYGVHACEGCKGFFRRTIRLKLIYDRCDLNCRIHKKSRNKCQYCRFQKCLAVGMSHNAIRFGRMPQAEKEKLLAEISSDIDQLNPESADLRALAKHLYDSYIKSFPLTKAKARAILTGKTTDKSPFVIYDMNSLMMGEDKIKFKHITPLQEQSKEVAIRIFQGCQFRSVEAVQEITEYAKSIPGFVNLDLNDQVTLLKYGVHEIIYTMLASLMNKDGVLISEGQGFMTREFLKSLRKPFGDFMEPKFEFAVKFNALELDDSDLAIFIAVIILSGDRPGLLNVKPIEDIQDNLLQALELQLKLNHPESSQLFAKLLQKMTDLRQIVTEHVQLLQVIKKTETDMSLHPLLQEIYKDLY
# Outline: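 Test agents, titrated, stimulated HEK293 UAS-bla cells overnight (16 h, 37 C). Substrate CCF4 was then added for two hours at room temperature before fluorescence reading.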
# [6] = biological target: DNA dC->dU-editing enzyme APOBEC-3G (Homo sapiens) (UniProt Q9HC16); assay: qHTS for inhibitors of Vif-A3G interactions: Validation (AID 588379; active = well fitted inhibition curve with a large enough effect; note: 0% is about no effect); conditions: Vif-A3G protein interaction assay; series mostly up to 46.1 µM
# Chain of DNA dC->dU-editing enzyme APOBEC-3G (Homo sapiens) (Q9HC16 whole entry, looked up): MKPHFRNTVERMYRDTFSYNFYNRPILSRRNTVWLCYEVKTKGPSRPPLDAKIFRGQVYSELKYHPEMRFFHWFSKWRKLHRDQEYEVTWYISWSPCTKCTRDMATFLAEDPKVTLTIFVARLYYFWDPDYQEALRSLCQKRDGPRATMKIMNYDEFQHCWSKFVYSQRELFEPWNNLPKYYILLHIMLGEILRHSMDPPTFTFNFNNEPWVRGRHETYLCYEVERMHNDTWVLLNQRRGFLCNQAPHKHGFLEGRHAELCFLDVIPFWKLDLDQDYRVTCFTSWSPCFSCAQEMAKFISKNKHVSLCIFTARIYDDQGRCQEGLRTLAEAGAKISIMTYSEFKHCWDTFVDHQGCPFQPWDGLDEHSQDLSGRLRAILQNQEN
# Outline: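 HeLa cells stably expressing Vif and A3G-eYFP, 700 cells/well, incubated overnight at 37 deg C, then exposed to compound overnight at 37 deg C. Inhibition of Vif-mediated degradation read as increased yellow fluorescence (Ex 488/Em 500-530) by laser-scanning cytometry.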
# [7] = biological target: Estrogen receptor (Homo sapiens) (UniProt P03372); assay: qHTS assay for small molecule antagonists of estrogen receptor alpha signaling (AID 588513; active = well fitted curve in the direction sought with a large enough effect in the signal ratio, with a control signal flat, not every such curve was filed as active; the % refers to the signal ratio; note: % is set by controls: 0 for no effect and ±100 for the full control effect); conditions: ER-alpha-UAS-bla HEK293, beta-lactamase ratio, antagonist mode; series mostly up to 76.9 µM
# Chain of Estrogen receptor (Homo sapiens) (P03372 whole entry, looked up): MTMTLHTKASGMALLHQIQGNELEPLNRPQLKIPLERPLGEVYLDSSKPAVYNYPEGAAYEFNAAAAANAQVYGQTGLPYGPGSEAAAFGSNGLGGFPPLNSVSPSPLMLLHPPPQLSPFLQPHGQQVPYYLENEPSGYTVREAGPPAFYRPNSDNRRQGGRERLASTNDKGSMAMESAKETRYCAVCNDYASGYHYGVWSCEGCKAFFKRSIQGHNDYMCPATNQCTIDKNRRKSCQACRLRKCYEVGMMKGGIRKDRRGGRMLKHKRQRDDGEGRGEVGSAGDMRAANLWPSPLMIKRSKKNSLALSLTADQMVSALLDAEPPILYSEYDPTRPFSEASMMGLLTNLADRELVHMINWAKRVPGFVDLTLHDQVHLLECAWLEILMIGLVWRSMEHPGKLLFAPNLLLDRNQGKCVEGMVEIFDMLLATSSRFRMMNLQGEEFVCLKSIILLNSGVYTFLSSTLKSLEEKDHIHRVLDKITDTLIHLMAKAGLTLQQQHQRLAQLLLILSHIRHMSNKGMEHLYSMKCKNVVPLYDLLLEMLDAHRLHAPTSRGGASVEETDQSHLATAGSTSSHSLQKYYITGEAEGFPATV
# Outline: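 Antagonist mode: inhibition of 0.5 nM 17-beta-estradiol-driven beta-lactamase reporter in HEK 293 ER-alpha-UAS-bla cells, 18 h at 37C, CCF4 readout after 2 h at RT. Normalised to estradiol and DMSO; titration fitted to Hill.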
# [8] = biological target: Bile acid receptor (Homo sapiens) (UniProt Q96RI1); assay: qHTS assay for small molecule antagonists of farnesoid X receptor signaling (AID 588526); conditions: HEK293T FXR-UAS-bla, beta-lactamase ratio, antagonist mode; series mostly up to 76.7 µM; note: % is set by controls: 0 for no effect and ±100 for the full control effect
# Chain of Bile acid receptor (Homo sapiens) (Q96RI1 whole entry, looked up): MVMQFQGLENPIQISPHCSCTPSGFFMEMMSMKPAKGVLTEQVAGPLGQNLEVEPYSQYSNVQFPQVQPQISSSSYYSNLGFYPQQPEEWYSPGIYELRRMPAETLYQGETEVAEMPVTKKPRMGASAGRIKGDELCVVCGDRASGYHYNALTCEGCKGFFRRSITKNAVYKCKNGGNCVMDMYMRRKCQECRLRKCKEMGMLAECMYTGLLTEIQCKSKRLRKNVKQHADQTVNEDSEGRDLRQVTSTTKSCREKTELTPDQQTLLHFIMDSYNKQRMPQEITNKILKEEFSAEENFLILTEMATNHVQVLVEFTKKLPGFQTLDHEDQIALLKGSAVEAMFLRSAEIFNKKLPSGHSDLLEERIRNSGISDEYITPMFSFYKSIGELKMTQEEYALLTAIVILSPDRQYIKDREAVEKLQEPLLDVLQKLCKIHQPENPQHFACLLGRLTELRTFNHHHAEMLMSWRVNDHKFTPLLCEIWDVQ
# Outline: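 Concentration-response titrations were fitted to the Hill equation for half-maximal inhibition and maximal response, with data normalised to 50 uM chenodeoxycholic acid and DMSO control wells. Cells: FXR-UAS-bla HEK293T, dialyzed FBS.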
# [9] = biological target: Androgen receptor (Homo sapiens) (UniProt P10275); assay: qHTS assay for small molecule antagonists of androgen receptor signaling (AID 588516; active = well fitted curve in the direction sought with a large enough effect in the signal ratio, with a control signal flat, not every such curve was filed as active; the % refers to the signal ratio; note: % is set by controls: 0 for no effect and ±100 for the full control effect); conditions: AR-UAS-bla HEK293, beta-lactamase ratio, antagonist mode, 16 h; series mostly up to 76.8 µM
# Chain of Androgen receptor (Homo sapiens) (P10275 whole entry, looked up): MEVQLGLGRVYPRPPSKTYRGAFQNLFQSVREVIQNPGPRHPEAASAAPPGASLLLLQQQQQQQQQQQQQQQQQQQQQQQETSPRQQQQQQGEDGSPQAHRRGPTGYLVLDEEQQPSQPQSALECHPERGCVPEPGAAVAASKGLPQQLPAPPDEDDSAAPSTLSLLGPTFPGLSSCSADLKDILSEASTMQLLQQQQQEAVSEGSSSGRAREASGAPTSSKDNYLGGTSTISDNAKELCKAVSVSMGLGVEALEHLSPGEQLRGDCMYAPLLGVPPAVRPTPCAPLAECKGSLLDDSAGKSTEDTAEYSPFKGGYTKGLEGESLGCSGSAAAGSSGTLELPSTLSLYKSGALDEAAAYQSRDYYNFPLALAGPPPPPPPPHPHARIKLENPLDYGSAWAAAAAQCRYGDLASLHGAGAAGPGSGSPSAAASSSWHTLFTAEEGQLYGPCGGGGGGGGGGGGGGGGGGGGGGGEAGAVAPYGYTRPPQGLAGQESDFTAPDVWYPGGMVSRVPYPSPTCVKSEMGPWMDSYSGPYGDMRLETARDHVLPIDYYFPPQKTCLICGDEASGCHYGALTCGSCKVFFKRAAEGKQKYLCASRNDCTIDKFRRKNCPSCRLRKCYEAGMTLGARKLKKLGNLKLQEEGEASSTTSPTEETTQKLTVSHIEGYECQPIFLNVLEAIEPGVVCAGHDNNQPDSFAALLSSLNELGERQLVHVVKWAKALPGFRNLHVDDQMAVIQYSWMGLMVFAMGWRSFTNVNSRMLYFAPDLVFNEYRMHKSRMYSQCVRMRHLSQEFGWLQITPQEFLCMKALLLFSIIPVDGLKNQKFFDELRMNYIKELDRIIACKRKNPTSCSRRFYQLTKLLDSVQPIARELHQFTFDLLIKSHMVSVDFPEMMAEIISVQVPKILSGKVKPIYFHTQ
# Outline: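 Antagonist mode: inhibition of R1881-stimulated (10 nM final) bla reporter in GeneBLAzer AR HEK 293 cells, 16 h at 37C, compounds titrated. IC50 and efficacy from Hill-equation fits of 405/460–530 nm FRET ratios.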
# [10] = biological target: Androgen receptor (Homo sapiens) (UniProt P10275); assay: qHTS assay for small molecule agonists of androgen receptor signaling (AID 588515; active = well fitted curve in the direction sought with a large enough effect in the signal ratio, with a control signal flat; the % refers to the signal ratio; note: % is set by controls: 0 for no effect and ±100 for the full control effect); conditions: AR-UAS-bla HEK293, beta-lactamase ratio, agonist 16 h; stronger effect = higher value
# Outline: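 EC50 and efficacy came from Hill fits of titrations (up to 92 uM) normalized to 30 nM R1881 as 100% and DMSO as 0%. Compound exposure was 16 h at 37 C on AR-UAS-bla HEK293 cells, with a 405/460/530 nm CCF4 fluorescence read.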
structure (smiles),measurement,setting,value
O=C(c1ccccc1)C(O)c1ccccc1 (centres undefined),activation,[1],2.68% (inactive) and -5.31% (inactive)
same,outcome,[2],inactive
same,max response,[3],-5.59% and -16%
same,outcome,[4],inactive
same,outcome,[5],inactive
C[C@@H](N)C(=O)O,outcome,[6],inactive
OC[C@@H](O)[C@@H](O)[C@H](O)[C@H](O)CO,outcome,[5],inactive
CCCCCCCC(=O)OCC(COC(=O)CCCCCCC)OC(=O)CCCCCCC,outcome,[7],inactive
same,outcome,[8],inactive
same,activation,[1],2.19% (inactive)
same,outcome,[2],inactive
same,max response,[3],17.8%
same,outcome,[4],inactive
same,outcome,[5],inactive
C[N+](C)(C)CC[N+]1(C)Cc2c(Cl)c(Cl)c(Cl)c(Cl)c2C1,outcome,[6],inactive
Cc1c(N(C)C)c(=O)n(-c2ccccc2)n1C,outcome,[7],inactive
same,outcome,[8],inactive
same,activation,[1],1.22% (inactive) and -3.75% (inactive)
same,outcome,[2],inactive
same,max response,[3],15.6%
same,outcome,[4],inactive
CCN(CC)C(=O)c1cccc(C)c1,outcome,[7],inactive
same,outcome,[8],inactive
same,activation,[1],-2.58% (inactive) and -6.82% (inactive)
same,outcome,[2],inactive
same,max response,[3],-21.8%
same,outcome,[4],inactive
same,outcome,[5],inactive
Cc1cc(O)cc(C)c1Cl,outcome,[2],inactive
same,max response,[3],24.1%
same,outcome,[4],inactive
same,outcome,[5],inactive
FC(F)(F)C(Cl)Br (centres undefined),outcome,[7],inactive
same,activation,[1],-1.46% (inactive)
same,outcome,[2],inactive
same,max response,[3],-35.1%
same,outcome,[4],inactive
same,outcome,[5],inactive
O=C1c2ccccc2S(=O)(=O)N1CCCCN1CCN(c2ncccn2)CC1,outcome,[6],inactive
Cc1c(C(=O)NCCO)[n+](=O)c2ccccc2n1[O-],outcome,[9],inactive
same,activation,[1],0.345% (inactive)
same,outcome,[2],inactive
same,max response,[3],-20%
same,outcome,[4],inactive
same,outcome,[5],inactive
Cc1ccc(C(C)C)c(O)c1,outcome,[7],inactive
same,activation,[1],-10.5% (inactive)
same,outcome,[2],inactive
same,max response,[3],-0.969%
same,outcome,[4],inactive
same,outcome,[5],inactive
CC[N+](CC)(CC(=O)Nc1c(C)cccc1C)Cc1ccccc1,outcome,[7],inactive
same,outcome,[5],inactive
CC(=O)Nc1ccccc1,outcome,[7],inactive
same,outcome,[8],inactive
same,activation,[1],-0.909% (inactive)
same,outcome,[2],inactive
same,max response,[3],17.1%
same,outcome,[4],inactive
same,outcome,[5],inactive
CC1CC(OC(=O)c2ccccc2O)CC(C)(C)C1 (centres undefined),activation,[1],2.49% (inactive)
same,outcome,[2],inactive
same,max response,[3],23.9%
same,outcome,[4],inactive
same,outcome,[5],inactive
O=C(O)CCCCC1CCSS1 (centres undefined),outcome,[6],inactive
same,outcome,[7],inactive
same,activation,[1],-0.0197% (inactive) and 20% (inactive)
same,outcome,[2],inactive
same,max response,[3],4.26%
same,outcome,[4],inactive
same,outcome,[5],inactive
Cc1cc(=O)[nH]c(=S)[nH]1,outcome,[7],inactive
same,outcome,[8],inactive
same,activation,[1],-0.999% (inactive)
same,outcome,[2],inactive
same,outcome,[5],inactive
CC(=O)NS(=O)(=O)c1ccc(N)cc1,outcome,[7],inactive
same,activation,[1],-1.25% (inactive)
same,outcome,[2],inactive
same,max response,[3],26.9%
same,outcome,[4],inactive
CN(C(=O)c1c(O)c2ccccc2n(C)c1=O)c1ccccc1,outcome,[6],inactive
Nc1ccc(S(=O)(=O)c2ccc(N)cc2)cc1,outcome,[7],inactive
same,outcome,[8],inactive
same,max response,[3],-19.4% and 10.1%
same,outcome,[4],inactive
same,outcome,[5],inactive
CC(=O)Nc1ccc(C(=O)O)cc1,outcome,[7],inactive
same,activation,[1],-0.936% (inactive)
same,outcome,[2],inactive
same,outcome,[5],inactive
CCCC(O)C(CC)CO (centres undefined),outcome,[7],inactive
same,max response,[3],2.27%
same,outcome,[4],inactive
same,outcome,[5],inactive
CCCCCCCCCCCCCCCCCCO,outcome,[7],inactive
same,activation,[1],-8.91% (inactive)
same,outcome,[2],inactive
same,max response,[3],2.82%
same,outcome,[4],inactive
same,outcome,[5],inactive
O=C(OOC(=O)c1ccccc1)c1ccccc1,outcome,[7],inactive
same,activation,[1],6.15% (inactive)
same,outcome,[2],inactive
same,outcome,[5],inactive
CC(=O)Nc1cccc(O)c1,outcome,[7],inactive
same,outcome,[5],inactive
CC(C)=CCC/C(C)=C/CO,activation,[10],8.43% (inactive)
same,outcome,[9],inactive
same,outcome,[8],inactive
same,outcome,[2],inactive
same,max response,[3],-8.02%
same,outcome,[4],inactive
same,outcome,[5],inactive
Cc1cc(C)nc(NS(=O)(=O)c2ccc(N)cc2)n1,outcome,[8],inactive
same,activation,[1],5.22% (inactive) and 0.742% (inactive)
same,outcome,[2],inactive
same,max response,[3],18.4% and -14.9%
same,outcome,[4],inactive
same,outcome,[5],inactive
CCCCCC(N)=O,max response,[3],-31.8%
same,outcome,[4],inactive
same,outcome,[5],inactive
CN[C@@H]1[C@H](O)[C@H](NC)[C@H]2O[C@@]3(O)C(=O)C[C@@H](C)O[C@H]3O[C@@H]2[C@H]1O,outcome,[6],inactive
COc1ccc(O)cc1,activation,[10],-4.19% (inactive)
same,outcome,[9],inactive
same,activation,[1],-2.84% (inactive)
same,outcome,[2],inactive
same,max response,[3],3.48%
same,outcome,[4],inactive
COC(=O)c1ccc(O)cc1,activation,[1],15.6% (inactive)
same,outcome,[2],inactive
same,max response,[3],34.1%
same,outcome,[4],inactive
same,outcome,[5],inactive
Cc1cccc(Nc2ccccc2C(=O)O)c1C,outcome,[2],inactive
C=CCNC(N)=S,max response,[3],13.5%
same,outcome,[4],inactive
same,outcome,[5],inactive
CC(=O)OCC(COC(C)=O)OC(C)=O,activation,[1],-5.82% (inactive)
same,outcome,[2],inactive
same,max response,[3],-24.1% and 22.8%
same,outcome,[4],inactive
same,outcome,[5],inactive
CCCCOC(=O)c1ccc(N)cc1,outcome,[7],inactive
same,activation,[1],-4.26% (inactive)
same,outcome,[5],inactive
C1CCN2C[C@@H]3C[C@@H](CN4CCCC[C@@H]34)[C@H]2C1,outcome,[6],inactive
O=C1C(c2[nH]c3ccccc3c2O)=Nc2ccccc21,outcome,[8],inactive
same,activation,[1],5.37% (inactive)
same,outcome,[2],inactive
same,max response,[3],32.9%
same,outcome,[4],inactive
